Results published in PubChem BioAssay.
Values without a mark were called inactive. The source made the active and inactive calls.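 The calls were made as follows: active = mean inhibition above 46.5%, the solvent-only control mean plus 3 SD; inactive = the rest.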

What follows are compounds tested against Nuclear receptor coactivator 2 (Homo sapiens) (UniProt Q15596) (assay: SRC2 coactivator transcriptional activity inhibitors, confirmation, cell-based, luminescence, HEK293, triplicate (AID 652008;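 also: 0% = DMSO-treated cells and 100% = Gossypol at 36 µM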)). Details: HEK293 GAL4-SRC2 luciferase reporter, at 8.9 µM, stronger effect = higher value.
Nuclear receptor coactivator 2 (Homo sapiens), sequence (Q15596 whole entry, looked up, the tested form may be a part): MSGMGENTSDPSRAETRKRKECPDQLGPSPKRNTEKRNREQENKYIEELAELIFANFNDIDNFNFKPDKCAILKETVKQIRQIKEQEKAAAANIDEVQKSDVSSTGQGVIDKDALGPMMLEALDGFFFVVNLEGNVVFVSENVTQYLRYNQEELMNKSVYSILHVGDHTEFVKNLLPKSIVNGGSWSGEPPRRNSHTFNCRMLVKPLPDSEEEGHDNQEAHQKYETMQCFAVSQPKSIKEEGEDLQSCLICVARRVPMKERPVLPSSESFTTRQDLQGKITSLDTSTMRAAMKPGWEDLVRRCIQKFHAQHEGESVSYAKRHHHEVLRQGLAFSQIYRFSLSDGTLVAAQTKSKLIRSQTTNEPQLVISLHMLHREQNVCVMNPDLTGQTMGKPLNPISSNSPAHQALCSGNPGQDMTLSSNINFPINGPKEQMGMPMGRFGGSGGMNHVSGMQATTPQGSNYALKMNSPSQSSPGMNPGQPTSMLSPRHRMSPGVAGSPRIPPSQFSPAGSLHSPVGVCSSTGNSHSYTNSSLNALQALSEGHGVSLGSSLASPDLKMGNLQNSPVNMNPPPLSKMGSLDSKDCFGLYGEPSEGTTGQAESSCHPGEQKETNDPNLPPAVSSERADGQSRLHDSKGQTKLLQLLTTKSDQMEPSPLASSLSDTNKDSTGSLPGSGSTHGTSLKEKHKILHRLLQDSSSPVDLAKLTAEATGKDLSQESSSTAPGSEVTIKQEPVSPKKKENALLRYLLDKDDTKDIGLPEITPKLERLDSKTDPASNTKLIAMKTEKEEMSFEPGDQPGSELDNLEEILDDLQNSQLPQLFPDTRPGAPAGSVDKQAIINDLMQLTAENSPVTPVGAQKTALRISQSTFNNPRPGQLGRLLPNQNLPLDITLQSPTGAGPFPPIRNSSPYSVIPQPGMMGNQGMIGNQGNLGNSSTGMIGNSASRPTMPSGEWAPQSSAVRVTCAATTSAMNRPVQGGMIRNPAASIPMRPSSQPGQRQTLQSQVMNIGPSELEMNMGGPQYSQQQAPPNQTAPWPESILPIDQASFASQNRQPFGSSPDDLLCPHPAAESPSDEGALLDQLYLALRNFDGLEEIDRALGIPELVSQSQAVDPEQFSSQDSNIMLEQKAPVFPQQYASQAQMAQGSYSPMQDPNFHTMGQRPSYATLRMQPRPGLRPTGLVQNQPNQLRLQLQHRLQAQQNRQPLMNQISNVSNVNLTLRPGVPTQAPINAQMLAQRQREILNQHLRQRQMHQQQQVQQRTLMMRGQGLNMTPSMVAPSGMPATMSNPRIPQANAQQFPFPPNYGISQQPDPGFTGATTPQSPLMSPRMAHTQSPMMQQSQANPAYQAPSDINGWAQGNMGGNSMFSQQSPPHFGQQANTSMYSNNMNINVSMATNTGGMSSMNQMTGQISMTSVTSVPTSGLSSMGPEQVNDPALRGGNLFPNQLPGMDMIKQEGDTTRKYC

Compound | inhibition
C=CCc1c(C)nc(SC(C)C)[nH]c1=O | -25.4%
O=C(NCCc1ccccc1)c1ccc2c(c1)OCO2 | 16.7%
CCCCC(NC(=O)CCc1c(C)c2cc3c4c(oc3c(C)c2oc1=O)CCCC4)C(=O)O (stereo not given) | 29.4%
O=[N+]([O-])c1ccc(Sc2nnnn2-c2ccccc2)nc1 | 40.7%
Cc1ccc(-c2nc(-c3ccccn3)no2)cc1Cl | 34%
CC(C)(c1ccc(O)cc1)c1ccc(O)c(C(=O)O)c1 | -5.54%
Cc1cc(N2CCOCC2)c2c(N)cc(C)c(C)c2n1 | -11.2%
CC(NC(=O)CCc1nnc(-c2ccc(-c3ccccc3)cc2)o1)c1nccs1 (stereo not given) | 58.5% (active)
Cn1nnnc1Sc1ncnc2scc(-c3cccc(F)c3)c12 | 38.1%
COc1ccc2c(c1)CCCN2C(=O)C1CCCN(S(=O)(=O)c2ccc(C(C)(C)C)cc2)C1 (stereo not given) | 15.7%
COc1ccc2c(n1)Sc1nc3ccccc3nc1N2 | -87.5%
Oc1cccc(C(Nc2nccs2)c2ccc3cccnc3c2O)c1 (stereo not given) | 7.61%
Cc1cccc(Nc2nc(NCc3ccco3)c3ccccc3n2)c1 | 33.9%
NS(=O)(=O)c1ccc(NC(=O)COc2ccc(C(=O)c3ccc(F)cc3)cc2)cc1 | -2.94%
CC(C)Cc1nnc(NC(=O)CCC(=O)N2CCN(Cc3ccccc3)CC2)s1 | 17.4%
CCN(CC)S(=O)(=O)c1ccc(NC(=O)Nc2cccc(C(F)(F)F)c2)cc1 | 14%
NNC(=O)COc1ccc(-c2nccc(-c3ccc(F)cc3)n2)cc1 | 32.3%
O=S(=O)(c1ccc(Cl)cc1)c1snnc1-c1ccccc1 | 76.7% (active)
COc1cccc(/C=N/NC(=O)c2cc(-c3ccccn3)nc3ccccc23)c1O | 19.8%
CCNC(=O)COc1ccc(/C=C2\COc3ccccc3C2=O)cc1OC | 78.1% (active)

Compound | inhibition
NC(=O)C1CCN(CCS(=O)(=O)c2ccc(Cl)cc2)CC1 | -24.6%
COc1ccc(OC)c(S(=O)(=O)Nc2ccc3c(c2)OCCO3)c1 | 21.2%
COc1ccc2ccc(O)c(CN3CCN(S(=O)(=O)c4cccc(C(F)(F)F)c4)CC3)c2c1 | -14%
Brc1cccc(-c2cnc3n2CCCCC3)c1 | 29.2%
O=C(Cn1cnc2ccccc21)N/N=C/C(Br)=C/c1ccccc1 | -5.7%
Cc1sc2ncnc(N3CCC(C(=O)Nc4ccc(S(N)(=O)=O)cc4)CC3)c2c1C | 30.8%
CCOc1ccc(-c2cc(CCCC(=O)Nc3cc(OC)ccc3OC)no2)cc1 | 79.5% (active)
Cc1c(CCC(=O)NCCCC(=O)O)c(=O)oc2cc3oc4c(c3cc12)CCCC4 | 65% (active)
Cc1ccc2cc(CN(Cc3ccco3)S(=O)(=O)c3c(C)ccc4nsnc34)c(=O)[nH]c2c1 | 14.2%
O=C(Nc1nc2cc3c(cc2s1)OCCO3)c1ccco1 | 56.3% (active)
O=C(Cc1coc2cc3c(cc12)CCC3)OCC(=O)N1CCCC1=O | 38.7%
COc1ccc(NC(=O)Cc2nnc(SCC(=O)Nc3ccc(F)cc3)n2C)cc1 | -24%
COc1ccc(C(=O)NC2CC3CCCC(C2)N3CC(C)C)cc1 (stereo not given) | -12.2%
CC(C)(C)n1nc(Cc2cccc3ccccc23)c2c(N)ncnc21 | 29.4%
Cc1nnc(SCc2nc3sc(C(=O)O)c(C)c3c(=O)[nH]2)s1 | 9.02%
O=c1[nH]nc(Sc2ncnc3sccc23)n1CCc1ccccc1 | 47.5% (active)
Oc1cccc2c(NC(=S)Nc3ccc(SC(F)F)cc3)cccc12 | 53.1% (active)
COC(=O)COc1ccc(S(=O)(=O)Nc2ccc3c(c2)OCCO3)cc1C | 6.48%
O=C(CN1C(=O)NC2(CCCCC2)C1=O)Oc1ccc2c(C(F)(F)F)cc(=O)oc2c1 | -1.74%
CCCCc1ccc(N/C(N)=N/c2nc(C)cc(C)n2)cc1 | 32.1%
